The whole screen tested about 2,500 compounds, of which about 1,100 (44%) were called active.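 How the source made its calls: active means inhibition above 50% at 4 µM in the single-point screen; inactive means inhibition of 50% or less.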 So high a share suggests a set chosen from earlier hits. The list shows a part of the results.

In general, inhibition refers to the relative decrease from the control value, in per cent.

This assay can be described thus: blockers of TNF-a NF-kB luciferase induction – cell-based, HEK293T NF-kB-Luc, luminescence, selectivity assay for NOD1/NOD2 signaling inhibitor project, primary screen (AID 1852). The conditions noted are these: TNF-a induced, 14 h, at 4 µM, hits give high values.
In the case of `Cc1ccnc(NC(=O)Nc2ccc3c(c2)N(C)C(=O)CS3)c1`, the inhibition was -55.6% (inactive).
For the compound `CCOC(=O)c1c(N2C(=O)Nc3cc(Cl)c(Cl)cc3N2O)sc2c1CCCCC2`, the inhibition was 75.5% (active).
To `Cc1ccc(NC(=O)Nc2nnc(-c3ccncc3)s2)cc1` belongs 27.4% (inactive).
To `COc1cccc(/C=N/NC(=O)CNC(=O)C(c2ccccc2)c2ccccc2)c1O` belongs 92.3% (active); to `NS(=O)(=O)c1ccc(Sc2nc3ccccc3s2)c([N+](=O)[O-])c1`, 35.3% (inactive).
To `O=c1c2cc(Cl)ccc2nc(-c2ccc(Cl)c(Cl)c2)n1O` belongs 74.1% (active).
Regarding `Cc1nc2sc(C(N)=O)c(N)c2c2c1CCCC2`, the inhibition was 92.8% (active).
Then `N#C/C(=C(/O)COc1ccc(Cl)cc1)c1nc2ccccc2s1`, with 73.1% (active); and `O=[N+]([O-])c1ccc(Sc2nccn2Cc2ccccc2)c([N+](=O)[O-])c1`, with -0.6% (inactive); and `COc1cccc(NS(=O)(=O)c2ccc3c(c2)CCN3C(C)=O)c1`, with 41.6% (inactive).
With `O=C(c1cc(COc2ccc3ncccc3c2)on1)N1CCCCCC1`, the inhibition is 31.2% (inactive).
To `COc1ccc(Br)cc1/C=C/c1ccc2cccc(O)c2n1` belongs 52.6% (active); to `COc1cccc(Nc2nc3ccccc3nc2NS(=O)(=O)c2cccs2)c1`, 7.5% (inactive).
To `Cc1ccc(C)c(-n2[nH]c3c4c(ccc3c2=O)C(=O)c2ccccc2C4=O)c1` belongs 58.4% (active); to `COc1ccc(-c2csc3ncnc(N4CCN(c5ccccc5[N+](=O)[O-])CC4)c23)cc1`, -57.1% (inactive).
For `Cc1nn(Cc2ccccc2)c(Cl)c1C(=O)OC(C)C#N` (stereo unspecified), the inhibition was 40.7% (inactive).
To `c1ccc(-c2csc(Nc3ccc4c(c3)OCCO4)n2)cc1` belongs -211% (inactive); to `O=C(NC(NC(=S)Nc1ccc(Cl)cc1Cl)C(Cl)(Cl)Cl)c1cccc([N+](=O)[O-])c1` (stereo unspecified), 95.7% (active); to `C/C(=N\NC(=O)C(C)Oc1ccc([N+](=O)[O-])cc1)c1ccccn1` (stereo unspecified), 103% (active).
As for `COc1ccc(N(Cc2cc(=O)[nH]c3ccccc23)C(=O)CCl)cc1`, the inhibition is 21.4% (inactive).
To `COc1cc(/C=C/C(=O)c2ccc(NS(=O)(=O)c3ccc(C)cc3)cc2)cc(OC)c1O` belongs 78.9% (active); to `Cc1ccc(C)c(NC(=O)CSc2nc3nc(-c4cccs4)cc(C(F)(F)F)c3c(=O)[nH]2)c1`, 86.9% (active); to `Cc1cccc(CS(=O)(=O)c2ncc(Cl)c(C(=O)Nc3ccc(F)cc3)n2)c1`, 43% (inactive).
For the compound `Cc1noc(C)c1CSc1nc2ccccc2nc1NS(=O)(=O)c1ccc(Cl)cc1`, the inhibition was 102% (active).
With `COc1ccc(C)cc1NC(=O)C1CCN(S(=O)(=O)c2cccc3nonc23)CC1`, the inhibition was 94.5% (active).
To `Cc1cc(Cl)ccc1OCC(=O)Nc1ccccc1NS(=O)(=O)c1cccs1` belongs 21.7% (inactive).
Then `CCOC(=O)c1c(-c2ccccc2)csc1NC(=O)CSc1nc(N)cc(N)n1`, with 61.5% (active); and `CCN(c1ccccc1)S(=O)(=O)c1ccc(NC(=O)c2nc(S(C)(=O)=O)ncc2Cl)cc1`, with 30% (inactive).
To `Cc1ccc2nc(-c3ccc4c(c3)OCCO4)cn2c1` belongs 51.3% (active); to `O=C(c1ccc(Cn2c(=S)[nH]c3ccccc3c2=O)cc1)N1CCN(c2ccccn2)CC1`, 17.4% (inactive).
As to `Cc1ccc(NC(=S)NC(=O)c2ccc(F)cc2)cc1S(=O)(=O)Nc1cccc(Cl)c1`, the inhibition is 32.5% (inactive).
Then `CCN(CC)c1ccc(/C=C/c2ccc3ccc(OC)cc3[n+]2CC)cc1`, with 38.2% (inactive); and `Nc1[nH]n2c(=O)cc(-c3ccccc3)nc2c1N=Nc1ccc2c(c1)OCO2`, with 50.6% (active).
To `c1ccc(CCCNc2ncccn2)cc1` belongs 19% (inactive).
In the case of `Cc1cc(C(=O)COc2cccnc2[N+](=O)[O-])c(C)n1Cc1ccco1`, the inhibition is -11% (inactive).
Then `CCOC(=O)N1CCN(C(=O)c2ccc(Cn3c(=S)[nH]c4ccc(Br)cc4c3=O)cc2)CC1`, with 43.2% (inactive); and `COc1ccc(/C=C/C(O)=C2/C(=O)N(C)C3(C)CC2c2ccccc2O3)cc1` (stereo unspecified), with -8.9% (inactive).
Then `Cn1nnnc1Sc1ncnc2scc(-c3ccccc3)c12`, with 22.8% (inactive); and `CCc1cc(C(=O)NC2CCCc3c2cnn3-c2cccc(C)c2C)n(C)n1` (stereo unspecified), with 59.1% (active); and `C/C(=N\NC(=O)c1ccc(CN2CCc3ccccc3C2)cc1)c1ccccc1O`, with 77.8% (active).
Then `Cc1cc(NC(=S)NC(=O)/C=C/c2ccc(S(=O)(=O)N3CCOCC3)cc2)ccc1Br`, with -18.3% (inactive).
For the compound `CN(c1ccccc1)S(=O)(=O)c1cc(C(=O)Nc2nc3ccccc3[nH]2)ccc1Cl`, the inhibition was 31.3% (inactive).
Then `COc1ccccc1N1CCN(C(=S)Nc2ccc3nc(N4CCOCC4)cc(C)c3c2)CC1`, with 38.6% (inactive).
To `CCC(C)[C@@H](NC(=O)OC(C)(C)C)c1nnc(S(=O)(=O)Cc2cccc(C)c2)o1` (stereo partly specified) belongs 45.7% (inactive); to `Cc1ccc(C)c(SCC(=O)OC/C(O)=C(\C#N)c2nc3ccccc3[nH]2)c1`, 52.5% (active).
To `CCN(CC)S(=O)(=O)c1cccc(NC(=O)Nc2cccc(C(F)(F)F)c2)c1` belongs 69% (active).
In the case of `COc1ccc(-n2ncc3c(N(C)C4CCCCC4)ncnc32)cc1`, the inhibition was 23.2% (inactive).
Consider `Cn1c(-c2ccccc2)c(C(=O)CCl)c2ccccc21`, for which the inhibition is 76.3% (active).
Then `CC(=O)n1cc(N(C(=O)CCl)c2ccc(C)cc2)c2ccccc21`, with 53.1% (active); and `COc1ccc(CCNC(=S)NC2CCN(Cc3ccccc3)CC2)cc1OC`, with 43.5% (inactive).
On to `Cc1cccc(Nc2ncnc3onc(-c4cccc(Cl)c4)c23)c1C`, for which the inhibition was 15.5% (inactive).
To `O=C(CN1CCCC1)N/N=C/c1c(O)ccc2ccccc12` belongs 87.6% (active); to `COC(=O)c1ccc(NC(=O)c2nc(S(=O)(=O)Cc3cccc(C)c3)ncc2Cl)cc1`, 47.3% (inactive); to `Cc1ccc(-n2nc3c(=O)n(C(C)C(=O)NCCC4=CCCCC4)nc(C)c3c2C)cc1` (stereo unspecified), 54.3% (active).
For the compound `O=C(Nc1ccc(S(=O)(=O)N2CCCCC2)cc1)c1ccc(CN2CCOCC2)cc1`, the inhibition is 73.2% (active).
On to `C=C(C(=O)c1ccccc1)C(C(=C)C(=O)c1ccccc1)c1ccc(OC)cc1`, for which the inhibition is 62.5% (active).
To `Oc1c(N=NC(=S)Nc2ccccc2F)c2ccccc2n1Cc1ccccc1F` belongs 7.6% (inactive).
To `Cc1ccccc1-n1nnnc1Sc1nnnn1-c1ccccc1` belongs 75.4% (active); to `COc1ccc2nc(Nc3nc4ccc(NC(C)=O)cc4s3)sc2c1`, -14.1% (inactive).
Consider `Cn1cccc1-c1cc(C(=O)N/N=C/c2cc(Br)ccc2O)[nH]n1`, for which the inhibition was 60.4% (active).
To `COc1ccc(C(NC(C)=O)c2ccc3cccnc3c2O)c(OC)c1` (stereo unspecified) belongs 99.8% (active); to `CCN(c1ccc(OC)cc1)c1ncnc2nc[nH]c12`, 86.3% (active).
To `Cc1ccc(-c2ccc(=O)n(Cc3ccc(F)cc3)n2)cc1` belongs -22.8% (inactive); to `Cc1oc(-c2ccccc2Cl)nc1CSc1nc2c(c(=O)[nH]1)CCCC2`, 19.1% (inactive).
Regarding `CC(=O)c1c(C)[nH]c(C(=O)Nc2nc(-c3ccc(-c4ccccc4)cc3)cs2)c1C`, the inhibition is -7.7% (inactive).
`O=C(NC1CCCC1)c1sc(=S)n2c1[nH]c(=O)c1ccccc12`: the inhibition was 72.6% (active).
To `Cc1cccc(-n2[nH]c3c4c(ccc3c2=O)C(=O)c2ccccc2C4=O)c1` belongs 37.6% (inactive).
Take `CCOC(=O)c1sc(NC(=O)c2cc(-c3ccccc3C)nc3ccccc23)c(C#N)c1C`: the inhibition is 92.5% (active).
Then `COc1ccc(NS(=O)(=O)c2cccc(NC(=O)c3ccc(Cl)nc3)c2)cc1`, with 42% (inactive); and `CC(=O)NC(c1ccc2ccccc2c1)c1ccc2cccnc2c1O` (stereo unspecified), with 75.2% (active).
To `O=C(Nc1ccc(S(=O)(=O)N2CCOCC2)cc1)c1ccc(CN2CCc3ccccc3C2)cc1` belongs 65.5% (active); to `Oc1c(CN2CCN(c3ccccc3)CC2)cc(Br)c2cccnc12`, 15.7% (inactive).
Then `O=C(c1cc(COc2cccc3cnccc23)on1)N1CCCC(CCCO)C1` (stereo unspecified), with 61.6% (active); and `Cc1nc2ccc(NS(=O)(=O)c3ccc(C)c(C)c3)cc2s1`, with 48.4% (inactive); and `CCOc1ccccc1NC(=O)Nc1ccc(Cl)cc1`, with -53% (inactive).
As to `CCOC(=O)COc1ccc2ccccc2c1/C=C/[N+](=O)[O-]`, the inhibition is 27.3% (inactive).
To `CCc1ccc(S(=O)(=O)/N=C2\C=C(Nc3cccc(C(=O)O)c3)C(=O)c3ccccc32)cc1` belongs 107% (active).
For `COc1ccc(OC)c(S(=O)(=O)Nc2ccc(O)c3ccccc23)c1`, the inhibition was 62.6% (active).
Take `CCC1CCCCN1S(=O)(=O)c1ccc(C(=O)Nc2nnc(-c3ccccc3Cl)o2)cc1` (stereo unspecified): the inhibition is 70.3% (active).
To `Cc1ccc2c(c1)-c1ncc(C(=O)c3cc(Br)ccc3O)cc1CO2` belongs 36.7% (inactive).
As for `COc1ccccc1NS(=O)(=O)c1cccc(-n2c(O)c(C=Nc3ccccc3C(=O)O)c3ccccc3c2=O)c1`, the inhibition was 69% (active).
Then `COc1ccc(S(=O)(=O)/N=C2\C=C(Nc3ccc(O)cc3)C(=O)c3ccccc32)cc1`, with 101% (active); and `CCCNc1c(NS(=O)(=O)c2ccc(Br)cc2)c(=O)oc2ccccc12`, with 11.2% (inactive).
Take `COc1ccc(Cn2c(O)c(C=Nc3ccccc3C(=O)O)c3ccccc3c2=O)cc1`: the inhibition is 69.6% (active).
To `C/C(=N\NC(=O)c1cc(Cl)ccc1O)c1ccc(Br)s1` belongs 48% (inactive).
Then `CCOc1ccc(-n2c(C)c(C(C)=O)c3cc(OC(C)=O)ccc32)cc1`, with 78.7% (active); and `Cn1c(=O)c2c(nc(Oc3ccc4ccccc4c3)n2C)n(C)c1=O`, with 40.5% (inactive); and `O=C(Nc1nnc(SCc2ccc(F)cc2)s1)c1ccccn1`, with 109% (active).
As for `Cc1ccc(S(=O)(=O)NC(CC(C)C)C(=O)N2CC(C)OC(C)C2)cc1` (stereo unspecified), the inhibition was 9.2% (inactive).
Then `O=C1CCN(CCc2ccccc2)CCN1CCOc1ccccc1`, with -6.2% (inactive); and `O=C(OCn1ncc(Br)c(Br)c1=O)c1c(F)cccc1F`, with 82.5% (active); and `O=c1c(Cl)c(Cl)cnn1Cc1nnc(-c2ccccc2Br)o1`, with 108% (active).
To `O=C(/C=C/c1ccc(Cl)cc1Cl)N1CCN(c2ccccc2[N+](=O)[O-])CC1` belongs -38.9% (inactive); to `COc1ccc(Nc2nc(N)nc(CCl)n2)cc1`, 23.2% (inactive); to `COc1ccc(CCNc2ncnc3c2oc2ccccc23)cc1OC`, 54.8% (active).
To `Cc1c(C(=O)Nc2nc3ccccc3[nH]2)oc2ccc(Br)cc12` belongs 98.6% (active).

The record behind these values is PubChem BioAssay AID1852 (Sanford-Burnham Center for Chemical Genomics, 2009).
